# Unmarked numbers belong to inactive results. Records with an inconclusive call do not appear. A call without a number means that no potency is given here. Active and inactive are the calls of the source. Unless noted, the call rests on the fitted dose curve; in most records, active means well fitted curve in the direction sought with a large enough effect in the repeat runs; inconclusive means weak or mixed curves; inactive means no such curve, though single readings can be large; an effect the other way counts as inactive or inconclusive.
# Columns and labels:
# [1] = qHTS assay to identify small molecule antagonists of the estrogen receptor beta (ER-beta) signaling pathway - cell viability counter screen (AID 1259382); further: series mostly up to about 92 µM; nearly all actives have a fitted effect of over 55% in size
# In short: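 Agonist-stimulated (1nM E2) ER-beta-UAS-bla HEK293T cells are incubated with library compounds for 16 hr at 37C. Cell viability is then assessed in the reporter-assay wells by adding CellTiter-Glo and reading luminescence after 30 min.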
# [2] = target: Estrogen receptor (Homo sapiens) (UniProt P03372); test: qHTS assay to identify small molecule agonists of the estrogen receptor alpha (ER-alpha) signaling pathway in the presence of an antagonist (AID 1259383; calls by dose curve; further: top concentration of the series differs between compounds; nearly all actives have a fitted effect of over 15% in size)
# Estrogen receptor (Homo sapiens), sequence (P03372 whole entry, looked up): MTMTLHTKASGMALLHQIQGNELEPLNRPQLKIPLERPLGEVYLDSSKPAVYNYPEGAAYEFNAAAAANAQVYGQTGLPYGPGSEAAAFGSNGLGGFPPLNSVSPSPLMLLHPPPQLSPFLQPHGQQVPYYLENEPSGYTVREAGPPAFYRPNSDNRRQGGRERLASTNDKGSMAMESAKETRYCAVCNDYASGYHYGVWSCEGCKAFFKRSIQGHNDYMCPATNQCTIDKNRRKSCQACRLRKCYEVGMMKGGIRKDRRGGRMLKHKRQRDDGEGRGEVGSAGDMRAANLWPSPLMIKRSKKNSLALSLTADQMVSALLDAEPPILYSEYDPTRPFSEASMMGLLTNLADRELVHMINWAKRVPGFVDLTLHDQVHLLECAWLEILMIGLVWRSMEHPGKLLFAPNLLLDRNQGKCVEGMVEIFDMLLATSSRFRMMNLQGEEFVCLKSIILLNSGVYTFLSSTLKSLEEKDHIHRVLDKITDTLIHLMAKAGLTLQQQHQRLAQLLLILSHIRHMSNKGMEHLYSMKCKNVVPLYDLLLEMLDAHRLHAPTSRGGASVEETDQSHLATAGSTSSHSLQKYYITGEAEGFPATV
# In short: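 Using VM7Luc4E2 cells seeded 24hr before treatment, antagonist ICI-182,780 (10.0nM final) was added, followed by compounds at 15 concentrations. Plates incubated 22hr; ONE-Glo luminescence quantified reporter activity.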
# [3] = qHTS assay to identify small molecule agonists or antagonists of the thyroid stimulating hormone receptor (TSHR) signaling pathway - wild type cell line counter screen (AID 1259384; calls by dose curve)
# In short: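 Wild-type HEK293 cells were plated 18 h at 37 C/5% CO2, pin-dosed with compound plus Ro20-1724 medium, held 30 min at room temperature, then given cAMP-d2 and anti-cAMP-cryptate; fluorescence was read after 1 h. Fifteen concentrations, triplicate.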
# [4] = target: Thyrotropin receptor (Homo sapiens) (UniProt P16473); test: qHTS assay to identify small molecule antagonists of the thyroid stimulating hormone receptor (TSHR) signaling pathway (AID 1259385; calls by dose curve; further: nearly all actives have a fitted effect of over 20% in size)
# Thyrotropin receptor (Homo sapiens), sequence (P16473 whole entry, looked up): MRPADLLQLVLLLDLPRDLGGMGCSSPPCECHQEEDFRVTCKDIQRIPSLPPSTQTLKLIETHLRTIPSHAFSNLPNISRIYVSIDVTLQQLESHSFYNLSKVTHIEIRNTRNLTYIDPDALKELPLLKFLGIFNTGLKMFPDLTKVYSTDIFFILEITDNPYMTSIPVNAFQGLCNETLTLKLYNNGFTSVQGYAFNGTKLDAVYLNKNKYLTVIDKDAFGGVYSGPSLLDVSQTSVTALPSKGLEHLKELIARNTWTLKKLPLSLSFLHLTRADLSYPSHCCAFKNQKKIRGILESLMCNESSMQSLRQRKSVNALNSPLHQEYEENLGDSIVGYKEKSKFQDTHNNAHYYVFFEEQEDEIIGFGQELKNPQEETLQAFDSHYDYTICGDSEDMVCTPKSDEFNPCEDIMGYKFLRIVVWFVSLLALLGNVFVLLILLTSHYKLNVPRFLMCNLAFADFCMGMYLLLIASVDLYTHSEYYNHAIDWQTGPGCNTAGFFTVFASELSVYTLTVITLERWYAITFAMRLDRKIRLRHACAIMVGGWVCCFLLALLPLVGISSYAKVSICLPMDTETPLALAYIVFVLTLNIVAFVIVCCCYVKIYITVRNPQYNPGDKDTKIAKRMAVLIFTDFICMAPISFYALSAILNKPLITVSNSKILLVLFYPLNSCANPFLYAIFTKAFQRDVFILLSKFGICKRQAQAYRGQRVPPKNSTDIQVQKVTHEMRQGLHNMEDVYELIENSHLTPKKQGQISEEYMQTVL
# In short: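 TSHR-HEK293 cells were plated and held 18 h at 37C/5% CO2, then given compound plus Ro20-1724 and stimulated with TSH at 1.5 ng/mL final. After 30 min at room temperature, cAMP was detected with cAMP-d2/anti-cAMP-cryptate (1 h) by fluorescence.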
# [5] = qHTS assay to identify small molecule agonists of the estrogen receptor alpha (ER-alpha) signaling pathway in the presence of an antagonist - cell viability counter screen (AID 1259386);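 further: series mostly up to about 92 µM; cells exposed to compounds for 22 h at 37 °C before the viability read; nearly all actives have a fitted effect of over 30% in size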
# In short: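 ICI-182,780 at 10.0nM final accompanies the compound titration (15 concentrations, 22hr, 37C) on VM7Luc4E2 cells. The CellTiter-Fluor fluorescence readout runs in the same wells as the luciferase assay.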
# [6] = target: Progesterone receptor (Homo sapiens) (UniProt P06401); test: qHTS assay to identify small molecule agonists of the progesterone receptor (PR) signaling pathway (AID 1346784; calls by dose curve; further: nearly all actives have a fitted effect of over 30% in size)
# Progesterone receptor (Homo sapiens), sequence (P06401 whole entry, looked up): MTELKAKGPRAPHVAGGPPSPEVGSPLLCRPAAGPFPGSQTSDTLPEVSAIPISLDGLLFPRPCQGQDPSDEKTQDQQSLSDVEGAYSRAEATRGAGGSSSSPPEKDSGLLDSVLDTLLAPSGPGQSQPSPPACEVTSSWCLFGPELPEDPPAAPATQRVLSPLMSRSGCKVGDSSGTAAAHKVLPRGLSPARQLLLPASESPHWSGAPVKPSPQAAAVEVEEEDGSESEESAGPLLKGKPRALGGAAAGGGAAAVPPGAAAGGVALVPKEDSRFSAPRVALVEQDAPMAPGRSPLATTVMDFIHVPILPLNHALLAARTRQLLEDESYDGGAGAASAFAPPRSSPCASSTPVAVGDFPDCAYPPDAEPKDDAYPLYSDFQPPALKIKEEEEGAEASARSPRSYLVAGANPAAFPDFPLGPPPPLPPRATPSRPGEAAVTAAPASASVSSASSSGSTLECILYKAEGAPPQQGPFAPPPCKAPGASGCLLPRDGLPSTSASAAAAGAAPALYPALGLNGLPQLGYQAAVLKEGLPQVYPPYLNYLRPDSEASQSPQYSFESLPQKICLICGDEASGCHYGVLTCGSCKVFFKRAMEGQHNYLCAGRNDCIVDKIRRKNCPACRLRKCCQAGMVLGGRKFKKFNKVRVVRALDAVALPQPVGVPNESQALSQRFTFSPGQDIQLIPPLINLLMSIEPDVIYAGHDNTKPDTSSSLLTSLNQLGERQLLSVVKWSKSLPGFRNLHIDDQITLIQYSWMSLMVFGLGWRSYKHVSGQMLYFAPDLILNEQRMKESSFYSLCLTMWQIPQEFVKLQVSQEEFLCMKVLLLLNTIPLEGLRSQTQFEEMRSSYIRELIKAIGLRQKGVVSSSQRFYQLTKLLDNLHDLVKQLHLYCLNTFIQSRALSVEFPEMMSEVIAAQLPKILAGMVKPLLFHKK
# In short: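 HEK 293T PR-UAS-bla reporter cells, 2% charcoal-stripped FBS; 6 hr settle at 37C/5% CO2, compound (DMSO) 16 hr, LiveBLAzer B/G FRET substrate 2 hr RT, fluorescence intensity read.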
# [7] = target: Progesterone receptor (Homo sapiens) (UniProt P06401); test: qHTS assay to identify small molecule antagonists of the progesterone receptor (PR) signaling pathway (AID 1346795; active means well fitted inhibition curve with a large enough effect in the signal ratio in the repeat runs, not every such curve was filed as active; the % refers to the signal ratio; further: potency means the concentration at half of the fitted maximal effect)
# In short: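 Beta-lactamase reporter, HEK293T PR-UAS-bla line; 2% charcoal-stripped FBS; 6 hr pre-incubation, 37C/5% CO2. Compound + R5020 1 nM final, 16 hr. LiveBLAzer B/G FRET substrate, 2 hr RT; fluorescence intensity read.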
# [8] = qHTS assay to identify small molecule agonists of the progesterone receptor (PR) signaling pathway - cell viability counter screen (AID 1346799; calls by dose curve; further: nearly all actives have a fitted effect of over 45% in size)
# In short: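 HEK293T PR-UAS-bla, 3,000 cells/well, 2% charcoal-stripped FBS; 6 h settle, compound 16 h at 37C/5% CO2; LiveBLAzer 2 h RT, then CellTiter-Glo 30 min RT, luminescence read.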
# [9] = qHTS assay to identify small molecule antagonists of the TGF-beta/Smad signaling pathway - cell viability counter screen (AID 1346824); further: nearly all actives have a fitted effect of over 50% in size
# In short: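 SBE-bla HEK 293T cells were plated overnight at 37 C, then given compounds in DMSO plus TGF-beta1 (added as 0.25 ng/mL solution) for 5 hr. After the bla read, CellTiter-Glo was added to the same wells and luminescence read after 30 min at room temperature.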
# [10] = qHTS assay to identify small molecule agonists of the TGF-beta/Smad signaling pathway - cell viability counter screen (AID 1346829); further: top concentration of the series differs between compounds; nearly all actives have a fitted effect of over 45% in size
# In short: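 CellTiter-Glo luminescence readout; SBE-bla HEK 293T cells, overnight plating, compound 5 hr at 37 C/5% CO2, then bla substrate 2 hr RT, then CellTiter-Glo 30 min RT.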
# [11] = qHTS assay to identify small molecule agonists of the TGF-beta/Smad signaling pathway (AID 1346859; active means well fitted activation curve with a large enough effect in the signal ratio in the repeat runs, not every such curve was filed as active; the % refers to the signal ratio; further: series mostly up to about 77 µM)
# In short: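 Read-out: fluorescence at 460 and 530 nm (405 nm excitation) after a 2 hr room-temperature incubation with beta-lactamase FRET substrate. SBE-bla HEK 293T cells had been treated with test compounds for 5 hr at 37 C.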
# [12] = target: Thyrotropin-releasing hormone receptor (Homo sapiens) (UniProt P34981); test: qHTS assay to identify small molecule antagonists of the thyrotropin-releasing hormone receptor (TRHR) signaling pathway (AID 1346877; active means well fitted inhibition curve with a large enough effect in the repeat runs, not every such curve was filed as active; further: series mostly up to about 51 µM)
# Thyrotropin-releasing hormone receptor (Homo sapiens), sequence (P34981 whole entry, looked up): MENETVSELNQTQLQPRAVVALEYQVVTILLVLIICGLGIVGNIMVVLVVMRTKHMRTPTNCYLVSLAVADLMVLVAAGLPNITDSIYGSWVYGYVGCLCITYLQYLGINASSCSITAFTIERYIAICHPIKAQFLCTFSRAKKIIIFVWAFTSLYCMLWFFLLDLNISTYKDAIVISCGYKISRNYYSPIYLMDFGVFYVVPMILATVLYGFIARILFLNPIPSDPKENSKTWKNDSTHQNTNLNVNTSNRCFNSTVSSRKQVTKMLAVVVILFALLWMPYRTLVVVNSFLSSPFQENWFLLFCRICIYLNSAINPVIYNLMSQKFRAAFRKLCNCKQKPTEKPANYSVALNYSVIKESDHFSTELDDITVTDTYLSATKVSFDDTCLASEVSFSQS
# In short: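 Screening used HEK293 cells engineered with TRHR, with a brief 5 min room-temperature compound exposure preceding addition of TRH to 1 nM. The read-out was kinetic calcium-dye fluorescence, concentration-response from 15 doses in triplicate.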
# [13] = target: Thyrotropin-releasing hormone receptor (Homo sapiens) (UniProt P34981); test: qHTS assay to identify small molecule agonists of the thyrotropin-releasing hormone receptor (TRHR) signaling pathway (AID 1346891; calls by dose curve;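 further: HEK293 cells expressing TRHR with calcium dye readout; series mostly up to about 58 µM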)
# In short: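 HEK293/TRHR cells, 1500 per well, 18 h 37 °C; Ca dye 2 h 37 °C; pin-tool compound addition (agonist mode); kinetic fluorescence 3 min, 1 s reads; 15 concentrations, triplicate.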
# [14] = target: Estrogen receptor beta (Homo sapiens) (UniProt Q92731); test: qHTS assay to identify small molecule agonists of the estrogen receptor beta (ER-beta) signaling pathway (AID 1259377; active means well fitted activation curve with a large enough effect in the signal ratio in the repeat runs, not every such curve was filed as active; the % refers to the signal ratio)
# Estrogen receptor beta (Homo sapiens), sequence (Q92731 whole entry, looked up): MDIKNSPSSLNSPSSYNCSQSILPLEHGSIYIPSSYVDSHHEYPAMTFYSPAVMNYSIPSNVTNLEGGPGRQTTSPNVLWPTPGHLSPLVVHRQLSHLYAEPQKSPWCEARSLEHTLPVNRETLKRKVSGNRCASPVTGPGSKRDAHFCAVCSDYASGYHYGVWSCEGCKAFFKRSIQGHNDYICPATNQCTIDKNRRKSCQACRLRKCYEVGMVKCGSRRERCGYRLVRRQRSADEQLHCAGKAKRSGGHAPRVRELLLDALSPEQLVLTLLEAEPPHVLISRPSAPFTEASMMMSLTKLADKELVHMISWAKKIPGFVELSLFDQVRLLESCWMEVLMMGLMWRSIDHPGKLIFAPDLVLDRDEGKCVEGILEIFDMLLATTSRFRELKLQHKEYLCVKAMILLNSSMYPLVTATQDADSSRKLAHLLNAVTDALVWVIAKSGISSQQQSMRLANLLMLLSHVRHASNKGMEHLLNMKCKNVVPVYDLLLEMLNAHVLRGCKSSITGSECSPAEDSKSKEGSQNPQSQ
# In short: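 Beta-lactamase reporter readout: fluorescence of LiveBLAzer B/G FRET substrate after 2 h at room temperature, following 16 h compound treatment of ER-beta-UAS-bla HEK293T cells at 37C in 2% charcoal-stripped FBS medium.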
# [15] = qHTS assay to identify small molecule agonists of the estrogen receptor beta (ER-beta) signaling pathway - cell viability counter screen (AID 1259380); further: nearly all actives have a fitted effect of over 30% in size
# In short: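 Cells used were ER-beta-UAS-bla HEK293T in medium with 2% charcoal-stripped FBS. They were treated for 16 hr at 37C. Viability came from CellTiter-Glo luminescence.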
# [16] = qHTS assay to identify small molecule antagonists of the progesterone receptor (PR) signaling pathway - cell viability counter screen (AID 1346798); further: series mostly up to about 92 µM; nearly all actives have a fitted effect of over 50% in size
# In short: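 Luminescence readout (CellTiter-Glo, 30 min, RT) of viability in PR-UAS-bla HEK293T cells exposed to compound and R5020 agonist for 16 hr at 37C, 5% CO2; run in the same wells as the beta-lactamase reporter read.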
# [17] = qHTS assay to identify small molecule agonists of the androgen receptor (AR) signaling pathway in the presence of an antagonist - cell viability counter screen (AID 1259379);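 further: MDA-kb2 human breast cancer cells carrying an MMTV luciferase reporter; series mostly up to about 92 µM; nearly all actives have a fitted effect of over 25% in size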
# In short: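 A CellTiter-Fluor read-out measured viability of MDA-kb2 reporter cells (MMTV promoter with AR and GR response elements). Treatment: nilutamide 3.0uM final with compounds at 15 concentrations, 16 hr, 37C, 0% CO2.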
# [18] = target: Androgen receptor (Homo sapiens) (UniProt P10275); test: qHTS assay to identify small molecule agonists of the androgen receptor (AR) signaling pathway in the presence of an antagonist (AID 1259381; calls by dose curve; further: nearly all actives have a fitted effect of over 15% in size)
# Androgen receptor (Homo sapiens), sequence (P10275 whole entry, looked up): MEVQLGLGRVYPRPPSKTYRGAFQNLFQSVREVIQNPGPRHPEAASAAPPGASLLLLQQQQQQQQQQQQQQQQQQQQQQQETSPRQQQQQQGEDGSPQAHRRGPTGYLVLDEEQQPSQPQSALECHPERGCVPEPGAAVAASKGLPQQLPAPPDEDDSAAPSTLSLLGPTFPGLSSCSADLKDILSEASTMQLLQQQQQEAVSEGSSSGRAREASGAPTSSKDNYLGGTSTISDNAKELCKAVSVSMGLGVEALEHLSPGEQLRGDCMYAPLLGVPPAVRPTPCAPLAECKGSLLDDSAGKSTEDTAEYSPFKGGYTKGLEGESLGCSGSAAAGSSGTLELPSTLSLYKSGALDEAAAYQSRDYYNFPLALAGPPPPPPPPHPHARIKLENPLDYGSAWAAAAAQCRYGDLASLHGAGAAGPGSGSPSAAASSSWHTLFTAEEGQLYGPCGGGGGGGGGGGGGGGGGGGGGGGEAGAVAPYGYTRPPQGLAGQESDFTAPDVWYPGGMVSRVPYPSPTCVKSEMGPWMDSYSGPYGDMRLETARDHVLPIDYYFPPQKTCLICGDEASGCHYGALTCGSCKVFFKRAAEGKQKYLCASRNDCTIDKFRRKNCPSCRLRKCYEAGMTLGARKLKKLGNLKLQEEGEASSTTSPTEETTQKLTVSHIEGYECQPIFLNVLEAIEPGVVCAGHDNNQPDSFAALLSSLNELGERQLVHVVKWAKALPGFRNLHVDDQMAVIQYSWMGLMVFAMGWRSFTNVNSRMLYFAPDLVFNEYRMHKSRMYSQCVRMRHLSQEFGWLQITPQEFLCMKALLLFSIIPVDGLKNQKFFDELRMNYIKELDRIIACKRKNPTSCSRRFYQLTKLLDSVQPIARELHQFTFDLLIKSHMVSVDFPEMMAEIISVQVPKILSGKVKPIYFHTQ
# In short: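 Using human MDA-kb2 cells with an MMTV promoter–luciferase construct (AR and GR response elements), agonist activity is scored under 3.0uM nilutamide (final) co-treatment; 16hr incubation, 37C, luminescence readout via ONE-Glo.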
Structure (SMILES),outcome [1],outcome [2],outcome [3],outcome [4],Potency [5],Potency [6],Potency [7],Potency [8],outcome [9],outcome [10],outcome [11],outcome [12],Potency [13],Potency [14],Potency [15],Potency [16],Potency [17],Potency [18]
Cc1ncc(COP(=O)(O)O)c(C=O)c1O,inactive,inactive,inactive,inactive,inactive,inactive,inactive,inactive,inactive,inactive,inactive,inactive,inactive,–,–,–,–,–
CCOC(=O)c1cnc2c(cnn2CC)c1NN=C(C)C,inactive,inactive,–,–,inactive,inactive,inactive,inactive,inactive,inactive,inactive,inactive,inactive,inactive,inactive,inactive,–,–
COc1cc(C(=O)OC(COCCC(C)C)CN2CCOCC2)cc(OC)c1OC (centres undefined),inactive,inactive,inactive,inactive,inactive,inactive,inactive,–,inactive,inactive,inactive,inactive,inactive,inactive,–,inactive,inactive,–
COc1ccc2cc1Oc1cc3c(cc1OC)CC[N+](C)(C)[C@H]3Cc1ccc(cc1)Oc1c(OC)c(OC)cc3c1[C@@H](C2)[N+](C)(C)CC3,inactive,inactive,inactive,inactive,inactive,inactive,inactive,–,inactive,inactive,inactive,inactive,inactive,–,inactive,inactive,inactive,–
Cc1ccc(C(=O)Nc2ccc(S(=O)(=O)O)c3cc(S(=O)(=O)O)cc(S(=O)(=O)O)c23)cc1NC(=O)c1cccc(NC(=O)Nc2cccc(C(=O)Nc3cc(C(=O)Nc4ccc(S(=O)(=O)O)c5cc(S(=O)(=O)O)cc(S(=O)(=O)O)c45)ccc3C)c2)c1,inactive,inactive,inactive,inactive,inactive,inactive,inactive,–,inactive,inactive,inactive,inactive,inactive,–,inactive,inactive,inactive,–
O=C(c1ccccc1O)c1ccccc1O,inactive,inactive,inactive,inactive,inactive,inactive,27 µM (active),inactive,inactive,–,inactive,–,–,inactive,–,inactive,inactive,inactive
CCN(CC#N)c1cccc(C)c1,inactive,inactive,–,–,inactive,inactive,inactive,inactive,inactive,–,inactive,–,–,–,inactive,inactive,inactive,–
CC(=O)c1cnccn1,inactive,inactive,inactive,inactive,inactive,inactive,inactive,inactive,inactive,inactive,inactive,inactive,inactive,–,–,inactive,inactive,–
CC[C@H]1OC(=O)[C@H](C)[C@@H](O[C@H]2C[C@@](C)(OC)[C@@H](O)[C@H](C)O2)[C@H](C)[C@@H](O[C@@H]2O[C@H](C)C[C@H](N(C)C)[C@H]2O)[C@](C)(OC)C[C@@H](C)C(=O)[C@H](C)[C@@H](O)[C@]1(C)O,inactive,inactive,–,–,inactive,inactive,inactive,inactive,inactive,inactive,inactive,inactive,inactive,–,inactive,inactive,inactive,–
C=C(C)C(=O)OCC(O)CO (centres undefined),inactive,–,inactive,inactive,inactive,inactive,inactive,–,inactive,–,inactive,inactive,inactive,inactive,inactive,inactive,inactive,inactive
Cc1nc(C2CCCCC2)c(-c2ccc(S(N)(=O)=O)c(F)c2)o1,inactive,inactive,inactive,inactive,inactive,inactive,26.6 µM (active),–,inactive,inactive,inactive,inactive,inactive,inactive,inactive,–,inactive,–
c1coc(CNc2ncnc3nc[nH]c23)c1,inactive,inactive,inactive,inactive,inactive,inactive,inactive,–,inactive,inactive,inactive,inactive,inactive,–,inactive,inactive,inactive,–
CCCC[N+](C)(CCCC)CCCC,inactive,inactive,inactive,inactive,inactive,inactive,inactive,inactive,inactive,inactive,inactive,–,–,inactive,inactive,inactive,–,–
CC(=O)O[C@@]12CO[C@@H]1C[C@H](O)[C@@]1(C)C(=O)[C@H](O)C3=C(C)[C@@H](OC(=O)[C@H](O)[C@@H](NC(=O)OC(C)(C)C)c4ccccc4)C[C@@](O)([C@@H](OC(=O)c4ccccc4)[C@H]21)C3(C)C,inactive,inactive,–,–,inactive,inactive,inactive,–,inactive,inactive,inactive,–,–,inactive,inactive,–,–,inactive
NC(=O)N1c2ccccc2CC(=O)c2ccccc21,inactive,–,inactive,inactive,inactive,inactive,inactive,inactive,inactive,inactive,inactive,–,–,inactive,inactive,inactive,inactive,–
C1CCC2=NCCCN2CC1,inactive,–,inactive,inactive,inactive,inactive,inactive,inactive,inactive,inactive,inactive,–,–,inactive,inactive,inactive,inactive,–

# — PubChem BioAssay (Tox21)
